Test results published in the supplement of paper PMC6555819.

Assays:
Assay in all cases: PBM binding z-score (relative to random genomic background probes); higher = stronger binding; sequences stand for … in GC…GCGATTGACAGCGTAGAATGAAGG
[1] = tested on: RARb homodimer (NR concentration 270 nM)
Summary of the method: (§1)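 Custom Agilent 4×180K protein-binding microarrays carried double-stranded probes, each with a 34-nt variable region. These regions held direct-repeat seeds, single-nucleotide variants, half-site ablations and random human genomic background sequences. Ligand-free nuclear receptor dimers were incubated on the arrays for 1 h, antibodies against each partner (one per run) detected binding, and scanned fluorescence was regression-normalized. Binding z-scores take the random background probes as reference.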

[2] = tested on: RARg:RXRa (NR concentration 270 nM, RXRa partner concentration 90 nM)
Summary of the method: as §1

[3] = tested on: RARg homodimer (NR concentration 270 nM)
Summary of the method: as §1

[4] = tested on: RXRa DBDmut IVT, anti-RXR (DBD mutation: RXRa K156A/R161A, NR concentration 90 nM)
Summary of the method: as §1

[5] = tested on: RXRa homodimer (NR concentration 180 nM)
Summary of the method: as §1

[6] = tested on: THRa:RXRa (NR concentration 90 nM, RXRa partner concentration 90 nM)
Summary of the method: as §1

[7] = tested on: THRa homodimer (NR concentration 90 nM)
Summary of the method: as §1

[8] = tested on: VDR homodimer (NR concentration 270 nM)
Summary of the method: as §1

Sequence	PBM binding z-score [1]	PBM binding z-score [2]	PBM binding z-score [3]	PBM binding z-score [4]	PBM binding z-score [5]	PBM binding z-score [6]	PBM binding z-score [7]	PBM binding z-score [8]
CCTGCTAGGTCAATGGTCATCTAAAGCAGCTCGC	2.97	3.73	4.61	1.79	2.51	2.23	0.612	0.333
GCATATAGGTAATACATGGTGAAAGTCCGATTGT	-0.181	0.00391	0.437	0.319	0.441	0.327	-0.218	0.32
AATACAGGGTCATCGTAGGCCAGAGTTCGCACAG	3.88	5.67	5.21	3.68	6.43	4.77	1.65	5.37
CGTCCAAGGTCATAGGTGGTCAGTGAAGACAGAT	4.26	5.65	5.75	3.99	5.94	4.18	2.79	3.02
CATACAGAGTCAGCTAGGCCAGAGTAGGGACGGC	-0.0712	-0.273	0.105	-0.231	-0.193	-0.152	-0.18	-0.481
CTACCAAGGCGAACAAGGTCGTTGATTACTATTC	0.781	0.29	0.0992	0.854	0.744	2.38	0.72	1.38
CCTCGGAGGACATCAGGAGGTCAGAGCTGCCAGA	3.17	3.48	3.04	0.267	2.63	2.67	1.05	1.06
TTACCACGGTGAAGGTCGTTGATCCCTCTGTAGA	1.29	0.459	0.382	-0.000966	1.37	0.834	0.375	0.451
TCTTGTAGATCAACCGGAGGTTAAGAAAGATCGA	0.462	1.22	0.219	0.651	0.914	1.12	-0.269	-0.0131
TCTTGTAGAGCAGCAGGTTAAGAAAGCTGGCCAA	-0.584	-0.394	-0.758	-0.623	-0.14	-0.0931	-1.03	-1.08
TAGCCGAGGTCATTGGGCCAGTATAGTACGCATC	3.98	5.93	5.86	4.42	6.61	4.01	2.77	5.01
ATCTTTAGGTAACCAAGTTCAGTGAATGCCGAAC	1.55	0.783	1.04	1.36	0.709	2.07	1.25	2.66
CCGAGTAGGTTATGGGACATTCAGGCAACGGTGA	0.969	0.533	0.86	0.181	0.607	0.565	0.413	0.326
CTTCCAAGGTCAAAGGTCAGTGAAGAGATGACGG	5.53	8.63	8.01	3.91	10.4	5.02	3.03	3.67
ATCTCTCGGTAAAGATAGTTCAGTGAATGCAAAT	1.07	0.757	0.753	-0.259	0.154	0.376	0.031	0.334
CCTACTGGGCCAAAAAGGTCACTGATGCCGATAA	4.56	4.77	4.86	0.0179	4.83	3.07	0.702	1.53
TCGATTAGTTGATTAGGGCAACCGAAACAGCGGA	0.521	0.102	0.329	0.535	0.0192	0.565	0.154	-0.306
CCTATTAGTTGACCATAAGGGCAACCCAAGCTCG	2.32	1.44	1.19	0.764	0.835	2.07	1.53	1.28
CTCGAAAGCTCGTGCTCAGGTGAGTATACCAAAC	-0.48	-0.629	-0.592	-0.295	-0.748	0.472	0.274	-0.591
TAGACTAGGTCATTCAGGGGCCAGTATAGAAAGC	3.07	5.47	4.47	1.33	2.82	3.29	0.816	1.63
ACTAGTTGGTCAGCTGAGGTCACAAACAATTCGG	4.02	3.8	3.86	0.835	3.71	5.04	4.45	3.58
TAGCCTAGGGCATTGGGCCAGTATAGTACGCATC	0.542	0.434	1.21	-0.706	0.0585	-0.328	-0.611	-0.306
ACTATTAGTTGGCTTAGGGCAACCGATACGACGC	0.69	0.504	0.733	0.512	0.326	0.788	0.529	0.021

Sequence	PBM binding z-score [1]	PBM binding z-score [2]	PBM binding z-score [3]	PBM binding z-score [4]	PBM binding z-score [5]	PBM binding z-score [6]	PBM binding z-score [7]	PBM binding z-score [8]
TGAGACAGGTGAAGGTAACTCAGGTACGCAGTCG	0.449	0.201	0.61	-1.52	0.312	1.18	-0.173	-0.0182
GGAACGAGGGCATTCGAGTTGATAGCTTGGCGAT	0.679	1.02	1.33	3.13	0.592	3.17	-0.698	3.03
GCTCTTAGTTGAAAGGGCAACCGAATGATTCTCG	1.96	1.34	1.31	0.899	1.18	0.622	-0.289	0.164
CCTACTGGGCCAAGGTCATTTATCAGTCAAAGCA	3.46	3.47	2.79	1.61	3.07	3.27	2.44	3.42
GCAGACAGGTGAAGCGCAGGTAACTCAGGGTGGC	-0.151	0.302	0.0246	-0.801	0.395	0.73	-0.688	-0.755
CCGAGTAGGTTAAGGGGCATTCAGGCAACGGTGA	1.56	1.08	0.926	0.277	1.43	1.32	0.369	0.685
AGAATGAGGTTACCAAAGATCAGGGTAACGCTTG	1.37	2.15	1.95	1.3	3.07	3.1	1.43	0.478
CCAACTGGGGCAGAAAGGTTACCATACCATCCGG	2.5	1.72	1.37	-0.546	1.76	1.06	0.0988	-0.202
ATATGTAAGTTACATCCGGGTCATTCAGGCTATG	2.56	1.71	1.21	1.07	2.15	3.43	2.33	3.16
CGAACTAGGTCAGAATAGGACAGTGAAGGATGAT	2.16	2.58	3.36	0.702	1.3	2.77	0.0202	-0.245
TATTGTAGATCAAGCAGGTTAAGAAAGCCTGAGT	0.00937	0.285	0.147	-0.887	0.374	0.288	-0.434	0.132
CCGAGCAGGCCAGGGTCACTCAAGCATTTCGCTT	2.91	3.13	2.66	0.694	3.6	2.91	1.02	1.31
TCATATGGGTAAACAGGTGAAAGTCCGTAAGTTA	0.47	0.0718	-0.135	0.95	0.566	0.434	-0.368	-0.103
TGAATGAGGTTATAATATCAGGGAACGTTGCAAA	0.41	1.56	1.12	0.98	2.04	1.92	0.355	0.545
CGAACTAGGTCAAGGAGAGTGAATCTCCGCACGC	2.9	3.91	4.76	1.44	2.85	2.28	0.799	-0.00315
GCATATAGGTAATACAAGGTGAAAGCCCGATTGT	0.51	0.492	0.56	0.379	0.681	4.09	0.763	-0.285
TAGCATAGGTCAGATCGGGCCAGTATACGCTATA	2.53	3.8	3.77	-0.503	2.97	4.24	-1.1	-0.438
TATACAGGGTCCAAGGCCAGAGTACGAATGTCGA	1.18	0.986	1.15	1.17	0.823	0.402	0.398	2.03
GCATATAGGTAATACAAGGTGAAAGTACGATTGT	0.886	0.699	0.793	0.0522	0.99	4.29	0.806	0.163
CCAGACAGGTGAGAAAGTAACTCAGCCTCGATTA	0.0469	0.0483	0.249	0.169	0.0557	-0.0555	-0.123	-0.255
AGTCAAAGTTCATCGAGGTAACGTAAGATATGCT	4.15	5.57	6.25	4.45	4.87	3.97	1.19	5.6
TCTAGCGGGCCAGAGGGTCACTCAAGAGGTACGG	2.86	2.61	1.98	0.0957	2.37	1.51	-0.522	0.587
TAGCCTAGGGCAGATCGGGCCAGTATACGCTATA	-0.161	0.171	0.578	-1.17	-0.16	2.16	-1.07	-0.532

Sequence	PBM binding z-score [1]	PBM binding z-score [2]	PBM binding z-score [3]	PBM binding z-score [4]	PBM binding z-score [5]	PBM binding z-score [6]	PBM binding z-score [7]	PBM binding z-score [8]
ATCGAAAGGTCGAAGGTGATTATACCCACCCGAA	2.14	4.11	3.87	0.956	4.77	1.97	0.193	0.477
GCTCGGAGGACAGGGTCAGAGCTTTGTCCGTAGA	2.28	2.42	2.37	0.265	2.69	2.4	0.321	0.212
CAGCCTAGGTCAGGGCAAGTATAGGAGGAACGTT	2.89	3.37	4.42	0.0937	2.07	2.2	0.481	-0.0774
CCGAGTAGGTAATGGGGCATTCAGGCAACGGTGA	0.64	-0.0696	0.0893	-0.575	0.0759	0.219	0.00825	-0.22
CTACCAAGGTGAACACGGTCGTTGATTACTATTC	1.24	0.852	0.843	0.773	0.777	2.07	0.961	0.015
TCATATAGGTCATACAGGTGAAAGTCGGCATCTA	3.8	5.21	5.03	2.68	5.27	3.42	0.973	1.81
GTACCAAGGAGAATAGGTCGTTGATGAGTAGGCG	0.0836	0.268	0.222	-0.343	0.654	-0.111	-0.986	-0.123
CAGACTAGGTCAGGGCCAGTATAGGAGGAACGTT	2.28	2.67	3.34	-0.345	1.3	1.65	0.0626	-0.295
CGTCAAAGTTCAACTAAGGTATCGTAAAGCACGC	4.26	5.92	6.75	4.68	5.21	4.92	0.41	4.04
CGTCCAAGGTCAGCAGGTCAGTGCAAGCGACGTG	4.99	6.35	6.82	2.29	4.74	3.77	2.47	2.18
ATATGTAGGTTATCGGGGCATTCAGTTTGCGCAT	1.53	1.3	1.24	1.35	1.25	1.49	1.4	2.14
CCTTACGGGTCAAGGGTATAGCACGGGTGGTACG	3.17	4.8	4.86	0.672	5.32	2.38	0.0653	0.904
GCTTACGGGTCAAAGGATATAGCATGAATAGAAT	2.26	4.62	3.96	1.92	5.17	2.22	-0.222	0.703
CGTCCAAGGTCAGCAGGTCATTGAAAGCGACGTG	5.08	6.83	6.69	2.59	6.04	4.26	2.98	2.36
CTCGAAAGGTCGGTTGTGGTGAGTATACGGATAA	1.92	2.21	2.35	1.08	1.79	2.66	0.291	0.903
AGTCAAAGTTCACTAGGTAAAGTAAGATTCAGCT	3.32	4.93	5.48	4.25	4.02	1.75	0.0953	3.61
TCAGAGAGGTGAAGGTAACTCAGGTACGCAGTCG	1.34	1.54	1.36	1.31	1.85	2.04	0.401	0.316
CTCGAACGGTCGTGCTCAGGTGAGTATACCAAAC	0.628	0.435	0.489	0.177	-0.088	1.4	0.536	-0.528
CCTTACGGGGCACGAGGTTATAGCACGACGAGCG	1.27	2.07	1.74	-0.444	1.92	1.48	0.0456	0.346
GCTTACGGGTCAAAGGTTATAGCATGAATAGAAT	3.25	6.76	4.71	2.42	9.18	4.02	0.25	1.58
CCTATTAGTTGACGATAAGGGCAACCGAAGCTCG	1.43	0.95	0.873	0.16	0.582	1.57	0.591	0.415
TTGCCTAGGTCATGCGGGCCAGTATAGTGTCGGC	2.96	3.93	4.33	0.791	2.76	3.08	0.807	0.421
